Drawing on the supplement of paper PMC10849652, this text covers log2 fold change for 15 targets.

What all share (test): log2 fold change, soluble protein after heating vs DMSO (PISA); higher = thermal stabilisation; K562 lysate, 10 uM; active = over 0.2 and 3.5 SD of the protein, either way, in both replicates (recomputed)
Compound in test [1]: C#Cc1cccc(Nc2ncnc3cc(OCCOC)c(OCCOC)cc23)c1 [erlotinib]
In short, it runs like this: (§1)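 Pellets of K562 cells were dounce-homogenised in PBS pH 7.4 with 1 mM MgCl2, and the crude extract was held at 1 mg/mL protein for a 30 min treatment with 10 μM compound. Aliquots were heated for 3 min over 48°C-58°C and pooled before NP-40 was added to 0.5% at 4°C. The supernatant from 21,000xg for 90 min was quantified by TMTpro 16plex LC-MS/MS with channel sums equalised. Values are reported from duplicates as log-two fold change in thermal stability relative to solvent controls.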

Compound in test [2]: C/C(=N\NC(=O)C1=CC(=CC=C1)S(=O)(=O)N2CCOCC2)/C3=C(C=CC(=C3)Cl)O
The procedure, abridged: as §1

Compound in test [3]: C1=CC(=CC=C1C2=NC3=C(N2)C=C(C=C3)C(=O)N)OC4=CC=C(C=C4)Cl
In short, it runs like this: as §1

Compound in test [4]: C1=CC2=C(C=CC(=C2)/C=C\3/C(=O)NC(=NCC4=CC=CS4)S3)N=C1
The procedure, abridged: as §1

Compound in test [5]: C1=CC2=NC=CN=C2C=C1/C=C/3\C(=O)NC(=O)S3
In short, it runs like this:
as §1

Compound in test [6]: C1=CC=C(C=C1)C2=NC(=C(N2)C3=CC=NC=C3)C4=CC(=C(C=C4)Cl)O
The procedure, abridged:
as §1

Compound in test [7]: C1=CC=C2C(=C1)C3=NNC4=CC=CC(=C43)C2=O
The procedure, abridged: as §1

Compound in test [8]: C1CCN(C1)C(=O)NC2=CC=CC(=C2)NC3=NC=C(C(=N3)NCCC4=CN=CN4)Br
The procedure, abridged: as §1

Compound in test [9]: C1CN(CCC1(CC2=CC=C(C=C2)Cl)N)C3=NC=NC4=C3C=CN4
In short, it runs like this:
as §1

Compound in test [10]: C1COCCN1CCN2C3=CC=CC=C3N=C2NC(=O)C4=CC(=CC=C4)[N+](=O)[O-] [IRAK-1-4 Inhibitor I]
The procedure, abridged:
as §1

Of roughly 8,800 targets only a part is listed; those with a hit were picked by preference. About 0.5% of all pairs of compound and target were hits. Values without a mark were called inactive.

UniProt Q9UQE7, sequence (Q9UQE7 whole entry, looked up): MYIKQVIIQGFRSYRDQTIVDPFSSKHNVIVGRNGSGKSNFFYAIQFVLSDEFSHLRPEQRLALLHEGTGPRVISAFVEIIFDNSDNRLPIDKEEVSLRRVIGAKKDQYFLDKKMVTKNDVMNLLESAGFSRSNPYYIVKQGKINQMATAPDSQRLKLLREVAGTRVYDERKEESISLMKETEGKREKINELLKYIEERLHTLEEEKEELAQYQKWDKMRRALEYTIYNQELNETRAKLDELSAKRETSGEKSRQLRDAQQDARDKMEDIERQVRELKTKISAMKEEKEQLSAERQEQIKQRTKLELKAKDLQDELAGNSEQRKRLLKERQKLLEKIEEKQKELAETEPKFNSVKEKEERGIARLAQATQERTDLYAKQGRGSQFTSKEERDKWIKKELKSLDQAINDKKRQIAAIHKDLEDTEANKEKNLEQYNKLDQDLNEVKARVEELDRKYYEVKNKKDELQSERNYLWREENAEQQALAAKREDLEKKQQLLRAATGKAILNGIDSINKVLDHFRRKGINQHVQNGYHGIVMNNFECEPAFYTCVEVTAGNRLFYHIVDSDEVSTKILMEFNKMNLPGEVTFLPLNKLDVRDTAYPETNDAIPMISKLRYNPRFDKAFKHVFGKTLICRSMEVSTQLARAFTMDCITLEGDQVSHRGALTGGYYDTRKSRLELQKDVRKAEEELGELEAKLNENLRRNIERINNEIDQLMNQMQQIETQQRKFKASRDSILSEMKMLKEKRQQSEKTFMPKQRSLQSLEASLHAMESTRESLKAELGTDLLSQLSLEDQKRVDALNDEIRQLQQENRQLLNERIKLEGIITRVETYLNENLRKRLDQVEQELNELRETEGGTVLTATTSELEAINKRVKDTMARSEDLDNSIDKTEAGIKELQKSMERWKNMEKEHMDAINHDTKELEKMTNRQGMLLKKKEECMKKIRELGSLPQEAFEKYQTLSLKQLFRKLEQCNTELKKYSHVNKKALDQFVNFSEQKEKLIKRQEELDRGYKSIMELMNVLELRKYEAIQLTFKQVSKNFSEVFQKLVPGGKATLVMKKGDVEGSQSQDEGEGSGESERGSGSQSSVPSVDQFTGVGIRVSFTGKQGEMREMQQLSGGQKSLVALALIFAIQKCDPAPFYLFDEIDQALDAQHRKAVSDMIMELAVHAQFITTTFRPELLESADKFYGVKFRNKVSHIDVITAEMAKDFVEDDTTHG
UniProt Q8IX90, sequence (Q8IX90 whole entry, looked up): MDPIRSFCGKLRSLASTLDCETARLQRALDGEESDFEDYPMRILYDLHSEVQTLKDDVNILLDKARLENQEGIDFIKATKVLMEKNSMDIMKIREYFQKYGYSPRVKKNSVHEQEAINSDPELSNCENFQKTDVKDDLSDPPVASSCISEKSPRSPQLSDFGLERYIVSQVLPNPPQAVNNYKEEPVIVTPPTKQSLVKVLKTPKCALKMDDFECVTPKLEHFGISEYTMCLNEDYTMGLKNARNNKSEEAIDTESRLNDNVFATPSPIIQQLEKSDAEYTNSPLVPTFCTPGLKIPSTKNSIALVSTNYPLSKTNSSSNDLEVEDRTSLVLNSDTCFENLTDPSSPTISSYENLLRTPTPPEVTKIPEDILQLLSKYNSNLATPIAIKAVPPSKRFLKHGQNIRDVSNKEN
UniProt Q13188, sequence (Q13188 whole entry, looked up): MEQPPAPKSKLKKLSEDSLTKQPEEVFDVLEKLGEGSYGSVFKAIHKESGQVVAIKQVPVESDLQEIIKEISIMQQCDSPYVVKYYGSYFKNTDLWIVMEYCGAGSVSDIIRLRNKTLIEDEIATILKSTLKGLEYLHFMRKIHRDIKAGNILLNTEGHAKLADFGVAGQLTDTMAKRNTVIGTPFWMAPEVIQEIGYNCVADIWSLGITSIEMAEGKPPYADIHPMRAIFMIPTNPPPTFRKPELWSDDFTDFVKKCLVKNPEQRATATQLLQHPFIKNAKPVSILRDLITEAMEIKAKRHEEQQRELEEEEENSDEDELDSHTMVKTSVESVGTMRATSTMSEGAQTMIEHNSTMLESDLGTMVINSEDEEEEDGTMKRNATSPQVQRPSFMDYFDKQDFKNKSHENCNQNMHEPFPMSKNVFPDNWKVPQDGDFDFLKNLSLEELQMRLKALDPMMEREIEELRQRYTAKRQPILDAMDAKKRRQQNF
UniProt Q7L8J4, sequence (Q7L8J4 whole entry, looked up): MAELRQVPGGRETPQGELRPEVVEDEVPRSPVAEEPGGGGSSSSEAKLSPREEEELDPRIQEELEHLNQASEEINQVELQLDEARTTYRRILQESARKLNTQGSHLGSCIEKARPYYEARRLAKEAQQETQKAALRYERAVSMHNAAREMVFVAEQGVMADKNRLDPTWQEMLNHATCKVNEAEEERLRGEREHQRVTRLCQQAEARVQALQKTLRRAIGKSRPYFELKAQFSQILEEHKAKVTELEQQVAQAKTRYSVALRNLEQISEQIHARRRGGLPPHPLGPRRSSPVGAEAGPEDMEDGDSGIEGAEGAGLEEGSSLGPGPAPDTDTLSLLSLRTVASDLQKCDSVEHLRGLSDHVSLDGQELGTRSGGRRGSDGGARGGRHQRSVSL
UniProt Q8NHG7, sequence (Q8NHG7 whole entry, looked up): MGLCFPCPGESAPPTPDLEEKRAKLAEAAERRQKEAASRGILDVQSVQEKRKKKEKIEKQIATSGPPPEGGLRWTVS
UniProt Q15208, sequence (Q15208 whole entry, looked up): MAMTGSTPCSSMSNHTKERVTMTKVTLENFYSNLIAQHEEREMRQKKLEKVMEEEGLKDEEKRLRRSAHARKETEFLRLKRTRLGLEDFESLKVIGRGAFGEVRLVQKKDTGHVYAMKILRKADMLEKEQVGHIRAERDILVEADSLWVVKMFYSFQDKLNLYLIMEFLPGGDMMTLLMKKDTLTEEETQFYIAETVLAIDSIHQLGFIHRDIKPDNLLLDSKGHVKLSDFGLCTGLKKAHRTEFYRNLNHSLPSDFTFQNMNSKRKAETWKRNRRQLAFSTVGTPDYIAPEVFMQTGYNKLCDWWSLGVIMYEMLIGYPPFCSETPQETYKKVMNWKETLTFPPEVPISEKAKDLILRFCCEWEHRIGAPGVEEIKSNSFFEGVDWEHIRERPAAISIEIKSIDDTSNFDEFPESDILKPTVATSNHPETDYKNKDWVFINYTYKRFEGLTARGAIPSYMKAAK
UniProt Q9UHW9, sequence (Q9UHW9 whole entry, looked up): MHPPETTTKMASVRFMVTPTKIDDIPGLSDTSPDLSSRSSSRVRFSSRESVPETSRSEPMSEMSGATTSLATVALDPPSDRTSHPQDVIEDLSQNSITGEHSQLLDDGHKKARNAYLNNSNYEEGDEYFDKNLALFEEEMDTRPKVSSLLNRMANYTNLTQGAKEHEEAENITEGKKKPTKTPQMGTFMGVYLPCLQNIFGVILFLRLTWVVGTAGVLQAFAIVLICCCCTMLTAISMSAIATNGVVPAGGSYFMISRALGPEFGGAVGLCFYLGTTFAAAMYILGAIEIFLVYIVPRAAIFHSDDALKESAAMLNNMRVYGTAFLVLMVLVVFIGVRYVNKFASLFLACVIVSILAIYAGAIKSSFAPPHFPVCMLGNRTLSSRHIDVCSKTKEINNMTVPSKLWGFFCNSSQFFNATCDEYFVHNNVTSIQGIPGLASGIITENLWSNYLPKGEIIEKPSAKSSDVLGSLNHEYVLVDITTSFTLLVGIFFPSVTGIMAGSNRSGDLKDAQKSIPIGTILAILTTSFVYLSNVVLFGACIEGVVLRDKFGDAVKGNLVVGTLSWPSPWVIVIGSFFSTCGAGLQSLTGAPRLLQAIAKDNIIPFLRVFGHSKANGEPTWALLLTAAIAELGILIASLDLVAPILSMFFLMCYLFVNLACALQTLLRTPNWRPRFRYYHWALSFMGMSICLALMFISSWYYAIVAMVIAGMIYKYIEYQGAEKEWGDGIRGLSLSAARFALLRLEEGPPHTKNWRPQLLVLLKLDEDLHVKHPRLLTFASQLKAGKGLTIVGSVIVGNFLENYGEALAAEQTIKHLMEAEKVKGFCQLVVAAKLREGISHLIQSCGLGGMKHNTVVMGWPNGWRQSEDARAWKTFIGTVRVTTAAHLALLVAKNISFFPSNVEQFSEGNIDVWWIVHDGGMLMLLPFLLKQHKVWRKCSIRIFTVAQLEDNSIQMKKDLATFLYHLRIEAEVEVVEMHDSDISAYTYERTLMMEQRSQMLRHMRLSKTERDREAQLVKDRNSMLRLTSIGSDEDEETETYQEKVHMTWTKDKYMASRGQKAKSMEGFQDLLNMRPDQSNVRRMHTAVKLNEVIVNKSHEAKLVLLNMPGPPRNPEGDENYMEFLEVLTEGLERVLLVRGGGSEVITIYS
UniProt Q96H78, sequence (Q96H78 whole entry, looked up): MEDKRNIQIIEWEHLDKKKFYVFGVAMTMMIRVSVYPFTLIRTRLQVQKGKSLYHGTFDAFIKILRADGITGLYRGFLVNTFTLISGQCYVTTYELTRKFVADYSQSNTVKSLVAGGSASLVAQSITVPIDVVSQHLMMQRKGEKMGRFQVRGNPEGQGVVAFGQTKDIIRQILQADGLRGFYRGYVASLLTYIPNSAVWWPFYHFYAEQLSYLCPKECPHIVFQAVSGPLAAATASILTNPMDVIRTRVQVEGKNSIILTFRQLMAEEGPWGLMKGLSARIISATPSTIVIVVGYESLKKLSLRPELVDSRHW
UniProt Q8N1S5, sequence (Q8N1S5 whole entry, looked up): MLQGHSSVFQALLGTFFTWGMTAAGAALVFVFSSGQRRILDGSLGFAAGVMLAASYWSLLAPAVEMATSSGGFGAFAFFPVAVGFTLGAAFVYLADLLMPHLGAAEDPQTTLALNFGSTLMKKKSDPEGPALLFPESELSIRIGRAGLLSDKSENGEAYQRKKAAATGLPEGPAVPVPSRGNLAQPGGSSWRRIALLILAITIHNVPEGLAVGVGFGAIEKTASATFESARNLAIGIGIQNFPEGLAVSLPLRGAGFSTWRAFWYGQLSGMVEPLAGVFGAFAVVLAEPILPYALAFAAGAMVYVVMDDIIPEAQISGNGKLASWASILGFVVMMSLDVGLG
UniProt O43805, sequence (O43805 whole entry, looked up): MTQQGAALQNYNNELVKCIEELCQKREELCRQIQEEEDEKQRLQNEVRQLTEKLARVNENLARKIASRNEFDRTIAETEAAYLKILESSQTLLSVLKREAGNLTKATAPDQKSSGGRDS

Turning to SMC3 (UniProt Q9UQE7), the log2 fold change in test [1] was -0.01; in [2], 0.018; in test [3], -0.004; in test [4], 0.018; in [5], -0.013; in test [6] it was 0.002. Besides, the log2 fold change is 0.023 in [7], -0.007 in test [8], -0.016 in test [9] and -0.009 in test [10].

Consider SSNA1 (UniProt O43805), for which the log2 fold change in test [1] is -0.004; in test [2], -0.04; in test [3], -0.013; in test [4], 0.07; in test [5] it was -0.036; in [6] it was 0.04. For the same target, the log2 fold change in test [7] was -0.03; in [8], -0.002; in test [9], 0.066; in test [10] it was 0.018.

Regarding STK3 isoform 2 (UniProt Q13188), the log2 fold change in test [1] is -0.009; in [2], -0.1; in [3], 0.012; in test [4] it was -0.07; in test [5] it was -0.001; in [6], 0.016. The log2 fold change in test [7] is 0.181; in test [8] it was 0.157; in [9], 0.031; in [10], -0.005.

With SKA3 (UniProt Q8IX90), the log2 fold change in [1] was 0.018; in [2], -0.081; in test [3], 0.02; in test [4], -0.01; in test [5] it was -0.052; in [6] it was -0.022. Further, the log2 fold change in [7] is 0.001; in [8], -0.02; in test [9], 0.042; in test [10] it was 0.013.

For SLC39A11 (UniProt Q8N1S5), the log2 fold change in test [1] is -0.093; in [2] it was 0.116; in test [3] it was -0.047; in [4] it was -0.139; in test [5] it was -0.071; in test [6] it was 0.05. The log2 fold change is 0.062 in test [7], 0.385 (active) in [8], 0.058 in [9] and -0.053 in test [10].

On to SYF2 (UniProt O95926), for which the log2 fold change in [1] was 0; in test [2] it was 0.043; in [3] it was 0.037; in test [4], -0.025; in [5], -0.015; in [6], 0.037. The log2 fold change in test [7] was 0.063; in test [8], -0.048; in [9], 0; in test [10], -0.057.

For the target SLC30A6 isoform 2 (UniProt Q6NXT4), the log2 fold change in [1] was -0.014; in [2], 0.031; in [3], -0.012; in test [4] it was -0.08; in test [5], 0.069; in test [6] it was 0.008. Besides, the log2 fold change in [7] was -0.212; in test [8], -0.005; in test [9], -0.059; in test [10] it was 0.

On to SH3BP5L (UniProt Q7L8J4), for which the log2 fold change was 0.001 in test [1]; -0.156 in test [2]; 0.004 in [3]; -0.058 in test [4]; -0.032 in test [5]; 0.003 in [6]. Also, the log2 fold change is 0.065 in [7], -0.019 in test [8], 0 in test [9] and 0 in [10].

For the target SPIRE1 (UniProt Q08AE8), the log2 fold change in test [1] was -0.062; in test [2], 0.054; in test [3] it was -0.032; in test [4], 0.068; in test [5] it was -0.067; in test [6], 0.027. The log2 fold change was 0.022 in [7], 0.013 in [8], -0.024 in test [9] and -0.032 in test [10].

On to STK38 (UniProt Q15208), for which the log2 fold change in [1] was -0.018; in [2], -0.029; in test [3] it was -0.063; in test [4], -0.005; in test [5], 0.038; in test [6], 0.029. Also, the log2 fold change in test [7] is 0.176; in [8], -0.002; in test [9] it was 0.055; in test [10], -0.006.

For the target SPATA5 (UniProt Q8NB90), the log2 fold change is 0.04 in test [1]; 0.025 in [2]; -0.006 in [3]; 0.025 in test [4]; -0.042 in test [5]; 0.042 in test [6]. In addition, the log2 fold change was 0.015 in [7], 0.017 in [8], 0.017 in test [9] and 0.016 in test [10].

SLC25A44 (UniProt Q96H78): the log2 fold change in [1] is 0.117; in test [2] it was -0.275; in [3] it was 0.055; in [4] it was -0.018; in test [5], 0.025; in test [6], -0.064. Besides, the log2 fold change in test [7] is 0.145; in test [8] it was -0.039; in test [9], 0.037; in [10] it was -0.053.

As to STK4 (UniProt Q13043), the log2 fold change in test [1] was -0.013; in test [2], -0.15; in [3], -0.033; in test [4], -0.061; in test [5] it was -0.008; in test [6], -0.009. Moreover, the log2 fold change is 0.165 in test [7], 0.187 in [8], 0.053 in [9] and 0.018 in test [10].

Regarding SVIP (UniProt Q8NHG7), the log2 fold change in [1] was 0.037; in test [2], 0.013; in [3] it was -0.004; in [4], -0.007; in test [5] it was 0.001; in test [6], 0.041. Further, the log2 fold change in test [7] was -0.012; in test [8], 0.107; in test [9], 0.057; in [10] it was 0.001.

As for SLC12A6 (UniProt Q9UHW9), the log2 fold change was -0.014 in test [1]; -0.073 in test [2]; -0.047 in [3]; 0.013 in [4]; -0.006 in [5]; -0.028 in [6]. Besides, the log2 fold change was -0.01 in test [7], -0.024 in [8], 0.068 in [9] and -0.01 in test [10].
